Source: PubChem BioAssay AID488966 (Southern Research Specialized Biocontainment Screening …, 2010)
Among all 340,000 compounds or so, about 55 (0.02%) were called active.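 The calls were made as follows: active = phage lysis inhibition, versus mean bacterial control, above a set limit; inconclusive = no clear call, values can overlap the other calls; inactive = the rest.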 The list is a sample of the results. Potency and affinity values are given separately.

experiment: protection from phage-mediated lysis, alamar blue read-out – E. coli UTI89, K1F phage, bacterial capsule biogenesis inhibitors (AID 488966); settings: 2 h; inhibition: at 100 µM, active compounds read high unless noted; series mostly up to 300 µM;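 also: capsule biogenesis inhibitors block K1F phage lysis so surviving cells raise fluorescence; higher fluorescence means more inhibition of phage lysis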

inhibition, inactive:
COc1ccc(C(CNC(=O)c2cncc(Br)c2)N(C)C)cc1 (stereo not drawn) -0.11%
CC(=O)Nc1ccc(Nc2ccc(S(=O)(=O)C(F)(F)F)cc2[N+](=O)[O-])cc1 -2.27%
COc1ccc(C(C)(C)C)cc1S(=O)(=O)N1CCN(C)CC1 0.43%
COc1ccc2c(c1)C1=C(CC2)C(c2ccc(C)cc2)NC(=S)N1 (stereo not drawn) -0.41%
CSc1nnc(-c2cccn(Cc3cccc(Cl)c3)c2=O)o1 0.19%
COc1ccc(CNC(=O)CN2C(=O)CSc3ccc(S(=O)(=O)N4CCCCC4)cc32)cc1 0.13%
Cc1nn(CC(=O)Nc2ccc(N3CCOCC3)cc2)c(C)c1Br -0.525% [at 50 µM, active compounds read high]
CCN(CC)c1ccc(NC(=O)c2ccc3c(c2)OCO3)cc1 2.01%
O=S(=O)(c1ccc(S(=O)(=O)N(Cc2ccco2)Cc2ccccc2Cl)cc1)N1CCCC1 0.31%
Cc1noc(/C=C/c2ccco2)c1S(=O)(=O)N1CCC(C(=O)NCc2ccco2)CC1 0.57%
COc1ccc2[nH]c3c(c2c1)CCN1C(=O)N([C@@H](C)C(=O)NCc2ccc(F)cc2)C(=O)[C@]31C 1.55%
COc1ccccc1OCC(=O)NNC(=O)c1cccs1 5.22%
Cc1cc(OC(=O)c2cccs2)ccc1C(C)C -0.04%
CCCNC(=O)C(=O)Nc1ccc2c(c1)N(S(=O)(=O)c1cccs1)CCC2 1.18% [at 50 µM, active compounds read high]
C=CCN1C(=O)CN=C1Nc1cc(C)cc(C)c1 -1.02%
CCCCS(=O)CC(COC)OC(=O)c1ccccc1 (stereo not drawn) 0.21%
COc1ccccc1C(=O)NCCC(=O)NC1CCCCCC1 0.81% [at 50 µM, active compounds read high]
c1ccc(C(c2nnnn2C2CCCCC2)N2CCc3ccccc3C2)nc1 (stereo not drawn) 6.52%
Cc1ccc(NC(=O)CN(C)C(=O)COc2ncnc3ccc(Br)cc23)cc1 0.5% [at 50 µM, active compounds read high]
Cc1ccn2cc(-c3cccc(S(=O)(=O)N4CCCCC4)c3)nc2c1 -0.04%
Cc1ccc(NC(=O)N/C=C/c2ccco2)cc1 -0.09%
Cc1nc(N2CCN(C(=O)c3ccco3)CC2)c2oc3ccccc3c2n1 1.22%
O=C(Nc1ccc(Cl)c(S(=O)(=O)N2CCOCC2)c1)[C@@H]1CCCN1C(=O)c1cccs1 0.43% [at 50 µM, active compounds read high]
